# According to PubChem BioAssay AID485299 (Sanford-Burnham Center for Chemical Genomics, 2010):
# In all, about 1,000 compounds went through this assay and about 630 (63%) were called active.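 The calls were made as follows: active = reporter signal at least 30% of the positive control's activation in two or more of four replicate wells; inactive = the rest.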 So high a share suggests a set chosen from earlier hits. The list is a sample of the results.
# Experiment: activation of adaptive unfolded protein response – cell-based, CHO-XBP1 luciferase reporter, luminescence, single concentration, confirmation (AID 485299);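 also: plate controls were DMSO negative control for no effect and tunicamycin 10 µg/mL positive control for full effect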
# Settings: CHO-XBP1 IRE1-XBP1 luciferase reporter, at 20 µM, hits give high values
row,SMILES,activation
1,CCCc1ccc(OCc2ccc(C(=O)N/N=C/c3cccc([N+](=O)[O-])c3)o2)c(OC)c1,2.93% (inactive)
2,CCCCCCCCCCOC(=O)Cn1c(COc2ccc(C)cc2)[n+](C)c2ccccc21,49.2% (active)
3,C=CCN(CC=C)S(=O)(=O)c1ccc(C(=O)Nc2nc3c(s2)CCc2ccccc2-3)cc1,90.9% (active)
4,COC(=O)Cc1csc(/N=C/c2c(O)n(-c3cccc(C(F)(F)F)c3)c(=O)c3ccccc23)n1,42.5% (active)
5,O=C(C[C@H]1C/C=C\C[C@@H](NC(=O)OCC2c3ccccc3-c3ccccc32)C(=O)O[C@@H](c2ccccc2)CNC1=O)N[C@H](CO)Cc1ccccc1,69.3% (active)
6,CC(C)=CCCC1(C)C=Cc2c(ccc3c2[nH]c2cc(O)c(C)cc23)O1 (stereo unspecified),35.4% (active)
7,COc1ccccc1N=Cc1c(O)c2ccccc2oc1=O,113% (active)
8,CCCCCC(=O)Nc1ccc(C(=O)N/N=C/c2ccc([N+](=O)[O-])cc2)cc1,66.5% (active)
9,N#Cc1c(N)nc2c3c(sc(=N)c2c1N)NC(=O)CC3c1ccccc1Cl (stereo unspecified),0.75% (inactive)
10,COc1ccc(Nc2cc(C)nc(-n3nc(C)cc3C)n2)cc1,28.5% (inactive)
11,CCN1C(=O)N[C@@H](c2ccccc2)[C@H](C(C)=O)[C@H]1C,-1.6% (inactive)
12,CCOc1ccc(S(=O)(=O)Nc2cccc(C(=O)NCC3(N4CCCCC4)CCCCC3)c2)cc1,92.9% (active)
13,CCCc1nc2ccccc2c(=O)n1/N=C/c1ccc(O)c(O)c1,36.6% (active)
14,Oc1cccc2ccc(/C=C/c3ccc(Br)s3)nc12,50.4% (active)
15,CN(C)C(=O)CCc1ccc2c3c([nH]c2c1)[C@]1(CCc2ccccc2)[C@@H](C(=O)N2CCCCC2)C[C@H](CC(=O)NCCC2=CCCCC2)C(=O)N1CC3,52.1% (active)
16,Cc1cc(NC(=O)CSc2nc3cc(Cl)ccc3c(=O)n2Cc2ccco2)no1,55.5% (active)
17,CCOC(=O)/C=c1\s/c(=C\c2ccc(C#N)cc2)c(=O)n1CC(=O)Nc1cccc(C)c1C,11.4% (inactive)
18,CCOC(=O)c1c(NC(=O)CNC2CCCc3ccccc32)sc(C(N)=O)c1C (stereo unspecified),34.3% (active)
19,CSc1nc(-c2ccccc2)nc(C(Cl)Cl)n1,29.4% (inactive)
20,CCc1nn(-c2cc(Oc3cccc4ccccc34)nc(-c3ccccc3)n2)c(N)c1C#N,138% (active)
21,O=C(CCCCCn1c(=S)[nH]c2cc3c(cc2c1=O)OCO3)N1CCN(c2ccc(F)cc2)CC1,10.3% (inactive)
22,OC(CNCC1CCCO1)Cn1c2ccc(Br)cc2c2cc(Br)ccc21 (stereo unspecified),44% (active)
23,N#CCC(=O)N/N=C/c1cn(Cc2ccc3ccccc3c2)c2ccccc12,87.5% (active)
24,O=C(COC(=O)/C=C/c1cn(-c2ccccc2)nc1-c1cccnc1)Nc1ccc(Cl)cc1Cl,74.4% (active)
25,Cc1ccc(Cc2cnc(NC(=O)/C(C#N)=C/c3ccc(-c4cccc([N+](=O)[O-])c4)o3)s2)cc1,217% (active)
26,C=CCNc1nc(N)c([N+](=O)[O-])c(NC2CCCCC2)n1,12.5% (inactive)

row,SMILES,activation
1,CCCc1nc2c(c(=O)c3ccccc3n2C)c(=O)n1C1CCCCCC1,61.8% (active)
2,COc1ccc(CNC(=O)/C(C#N)=C/c2cccc(OC)c2OC)cc1,40.4% (active)
3,N#Cc1ccccc1NC(=O)COc1c(Br)cc(Br)c2cccnc12,88.3% (active)
4,Cc1nc2cc(NC(=O)CSc3nc4c(C)cccc4cc3C#N)ccc2s1,42.3% (active)
5,C=CC[C@@H](CC(=O)N[C@@H](CO)Cc1ccccc1)C(=O)N[C@H](COC(=O)[C@H](CC=C)CC(=O)OC(C)(C)C)Cc1ccccc1,4.58% (inactive)
6,Cc1ccc(SC(=O)COc2ccc(C)c(C)c2)cc1,19.5% (inactive)
7,CN(c1cccc(NC(=O)Nc2ccc(Cl)cc2)c1)S(C)(=O)=O,0.25% (inactive)
8,CN1C(=O)/C(=C/c2ccc(C(=O)NC3CCCC3)cc2)Oc2ccccc21,32.3% (active)
9,O=C(Nc1ccc2nc3n(c(=O)c2c1)CCCCC3)c1ccccc1Cl,44.4% (active)
10,Cc1ccc(S/C(=N\S(=O)(=O)c2ccc(Cl)cc2)c2ccccc2)cc1,9.43% (inactive)
11,CCOC(=O)C1=C(O)/C(=C/c2ccc(OCC(=O)Nc3ccc(C)cc3)cc2)N=C1C,-1.95% (inactive)
12,CC(=O)Nc1ccccc1Sc1ccc2c3c(cccc13)C(=O)N(c1ccc(C)cc1)C2=O,79% (active)
13,OCCNc1nc(Nc2ccc(Cl)c(Cl)c2)nc2ccccc12,47.6% (active)
14,CCOc1ccc2nc(Cl)c(C3CC(c4ccccc4)=NN3C(=O)c3cccs3)cc2c1 (stereo unspecified),19.5% (inactive)
15,Cc1ccc(S(=O)(=O)N(CC(=O)N/N=C/c2ccc(F)cc2)c2cccc3cccnc23)cc1,55.3% (active)
16,N#CC(=C1SC=CS1)c1nc(-c2ccccc2)cs1,2.43% (inactive)
17,CN(C)CCCN(C(=O)c1ccc(S(=O)(=O)N2CCCCCC2)cc1)c1nc2ccc(Br)cc2s1,71.3% (active)
18,Cc1ccc(-c2nnc(-c3ccc(NC(=O)c4cccs4)cc3)o2)cc1,213% (active)
19,CCc1nc(C)cn1S(=O)(=O)c1cc([N+](=O)[O-])ccc1Cl,55.6% (active)
20,CCOC(=O)N1CCN(C(=O)c2nn(-c3ccc(C)cc3)c(=O)c3c2c2ccccc2n3C)CC1,7.78% (inactive)
21,O=C(/C=C/c1ccccc1)c1ccccc1O,54.9% (active)
22,Oc1ccc(Br)cc1/C=N/Nc1ccccn1,63.7% (active)
23,COc1cc(NC(=O)c2cncc(-c3ccc(C#N)cc3)c2)cc(C(=O)Nc2cccc(C(F)(F)F)c2)c1,129% (active)
24,CCC1(CC)Cc2ccccc2-c2nc(CCl)[nH]c(=O)c21,14.5% (inactive)
25,Cc1cccc(Nc2nc3c(S(=O)(=O)c4ccccc4)nnn3c3ccccc23)c1C,120% (active)
